The campaign covered roughly 5,500 compounds. About 2,000 (36%) were called active. Another 18% or so got no clear call; they are omitted. No stated cut-off is given here; in the data, active means normalized growth mostly below about 0.91 (no sharp cut-off); inconclusive means no clear call, values can overlap the other calls; inactive means mostly above about 0.92. The list shows a part of the results.
Experiment: chemical genetic growth profiling, strain panel (AID 1159580);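 further: tested at 20 µM; growth read once vehicle control cultures reached saturation at 30 °C; 1 = growth at the plate median or of vehicle wells; lower values mean less growth of the strain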
Settings: growth OD

Measured: normalized growth

CCOC(=O)[C@H](CCc1ccccc1)N[C@@H](C)C(=O)N1[C@H](C(=O)O)C[C@@H]2CCC[C@@H]21
inactive: S. cerevisiae deletion strains, locus YJR075W, strain HOC1, hits give low values 0.998 | S. cerevisiae deletion strains, locus YKL009W, strain mrt4, hits give low values 1.01 | S. cerevisiae deletion strains, locus YKL068W, hits give low values 1.02 | S. cerevisiae deletion strains, locus YKL085W, strain MDH1 (second series), hits give low values 1.02 | S. cerevisiae deletion strains, locus YKL085W, strain MDH1, hits give low values 1.02 | S. cerevisiae deletion strains, locus YKL160W, strain elf1, hits give low values 0.981 | S. cerevisiae deletion strains, locus YKL190W, strain CNB1, hits give low values 1.01 | S. cerevisiae deletion strains, locus YKR001C, strain vps1, hits give low values 1.02 | S. cerevisiae deletion strains, locus YKR026C, strain gcn3, hits give low values 0.98 | S. cerevisiae deletion strains, locus YKR091W, strain srl3, hits give low values 0.985 | S. cerevisiae deletion strains, locus YLL001W, strain dnm1, hits give low values 0.989 | S. cerevisiae deletion strains, locus YLL026W, hits give low values 0.991 | S. cerevisiae deletion strains, locus YLL041C, strain sdh2, hits give low values 0.982 | S. cerevisiae deletion strains, locus YLR027C, strain aat2, hits give low values 0.992 | S. cerevisiae deletion strains, locus YLR039C, strain RIC1, hits give low values 1.06 | S. cerevisiae deletion strains, locus YLR058C, strain SHM2, hits give low values 1.01 | S. cerevisiae deletion strains, locus YLR102C, strain apc9, hits give low values 1.02 | S. cerevisiae deletion strains, locus YLR113W, strain HOG1, hits give low values 0.98 | S. cerevisiae deletion strains, locus YLR221C, strain rsa3, hits give low values 1 | S. cerevisiae deletion strains, locus YLR258W, strain gsy2, hits give low values 0.991 | S. cerevisiae deletion strains, locus YLR262C, strain YPT6 (second series), hits give low values 0.967 | S. cerevisiae deletion strains, locus YLR262C, strain YPT6, hits give low values 1.08 | S. cerevisiae deletion strains, locus YLR268W, strain sec22, hits give low values 1.02 | S. cerevisiae deletion strains, locus YLR320W, strain mms22, hits give low values 0.975 | S. cerevisiae deletion strains, locus YLR330W, strain CHS5, hits give low values 1.01 | S. cerevisiae deletion strains, locus YLR342W, strain FKS1 (second series), hits give low values 1.02 | S. cerevisiae deletion strains, locus YLR342W, strain FKS1, hits give low values 0.989 | S. cerevisiae deletion strains, locus YLR357W, strain rsc2, hits give low values 0.978 | S. cerevisiae deletion strains, locus YLR370C, strain arc18, hits give low values 0.98 | S. cerevisiae deletion strains, locus YLR371W, strain rom2, hits give low values 1.01 | S. cerevisiae deletion strains, locus YLR384C, strain iki3, hits give low values 0.984 | S. cerevisiae deletion strains, locus YLR418C, strain cdc73, hits give low values 1.06 | S. cerevisiae deletion strains, locus YML016C, strain PPZ1, hits give low values 1.02 | S. cerevisiae deletion strains, locus YML032C, strain rad52, hits give low values 1.02 | S. cerevisiae deletion strains, locus YML120C, strain ndi1, hits give low values 0.993 | S. cerevisiae deletion strains, locus YML124C, strain tub3, hits give low values 1.02 | S. cerevisiae deletion strains, locus YMR058W, strain fet3, hits give low values 0.99 | S. cerevisiae deletion strains, locus YMR078C, strain ctf18, hits give low values 1.03 | S. cerevisiae deletion strains, locus YMR125W, strain sto1, hits give low values 0.976 | S. cerevisiae deletion strains, locus YMR129W, hits give low values 0.979 | S. cerevisiae deletion strains, locus YMR205C, strain PFK2, hits give low values 0.981 | S. cerevisiae deletion strains, locus YMR223W, strain ubp8, hits give low values 1.02 | S. cerevisiae deletion strains, locus YMR231W, strain pep5, hits give low values 0.978 | S. cerevisiae deletion strains, locus YMR263W, strain SAP30, hits give low values 1.02 | S. cerevisiae deletion strains, locus YMR307W, strain GAS1, hits give low values 1.04 | S. cerevisiae deletion strains, locus YNL067W, strain RPL9B, hits give low values 1.01 | S. cerevisiae deletion strains, locus YNL071W, strain lat1, hits give low values 0.975 | S. cerevisiae deletion strains, locus YNL128W, strain TEP1, hits give low values 1 | S. cerevisiae deletion strains, locus YNL153C, strain GIM3, hits give low values 1.01 | S. cerevisiae deletion strains, locus YNL183C, strain NPR1, hits give low values 0.968 | S. cerevisiae deletion strains, locus YNL209W, strain ssb2, hits give low values 0.981 | S. cerevisiae deletion strains, locus YNL233W, strain BNI4, hits give low values 1 | S. cerevisiae deletion strains, locus YNL248C, strain rpa49, hits give low values 0.986 | S. cerevisiae deletion strains, locus YNL250W, strain rad50, hits give low values 1.03 | S. cerevisiae deletion strains, locus YNL271C, strain bni1, hits give low values 1.02 | S. cerevisiae deletion strains, locus YNL298W, strain CLA4, hits give low values 1.03 | S. cerevisiae deletion strains, locus YNL307C, strain MCK1, hits give low values 1.02 | S. cerevisiae deletion strains, locus YNL322C, strain KRE1 (second series), hits give low values 0.982 | S. cerevisiae deletion strains, locus YNL322C, strain KRE1, hits give low values 1.01 | S. cerevisiae deletion strains, locus YNR049C, strain mso1, hits give low values 0.985 | S. cerevisiae deletion strains, locus YNR052C, strain pop2, hits give low values 1.01 | S. cerevisiae deletion strains, locus YOL006C, strain TOP1, hits give low values 1.03 | S. cerevisiae deletion strains, locus YOL012C, strain htz1 1.2 | S. cerevisiae deletion strains, locus YOL147C, strain pex11, hits give low values 1.01 | S. cerevisiae deletion strains, locus YOR001W, strain rrp6, hits give low values 0.997 | S. cerevisiae deletion strains, locus YOR061W, strain CKA2, hits give low values 1.01 | S. cerevisiae deletion strains, locus YOR069W, strain VPS5, hits give low values 1 | S. cerevisiae deletion strains, locus YOR070C, strain gyp1, hits give low values 0.991 | S. cerevisiae deletion strains, locus YOR080W, strain dia2, hits give low values 0.982 | S. cerevisiae deletion strains, locus YOR083W, strain WHI5, hits give low values 0.984 | S. cerevisiae deletion strains, locus YOR106W, strain vam3, hits give low values 1.01 | S. cerevisiae deletion strains, locus YOR136W, strain idh2, hits give low values 1.02 | S. cerevisiae deletion strains, locus YOR144C, strain elg1, hits give low values 1.02 | S. cerevisiae deletion strains, locus YOR184W, strain ser1, hits give low values 1.03 | S. cerevisiae deletion strains, locus YOR231W, strain MKK1, hits give low values 0.983 | S. cerevisiae deletion strains, locus YOR265W, strain rbl2, hits give low values 0.979 | S. cerevisiae deletion strains, locus YOR270C, strain vph1, hits give low values 1.03 | S. cerevisiae deletion strains, locus YOR290C, strain snf2, hits give low values 0.988 | S. cerevisiae deletion strains, locus YOR316C, strain cot1, hits give low values 1.02 | S. cerevisiae deletion strains, locus YPL051W, strain arl3, hits give low values 0.987 | S. cerevisiae deletion strains, locus YPL055C, strain LGE1, hits give low values 1.02 | S. cerevisiae deletion strains, locus YPL078C, strain atp4, hits give low values 0.977 | S. cerevisiae deletion strains, locus YPL106C, strain sse1, hits give low values 0.988 | S. cerevisiae deletion strains, locus YPL240C, strain hsp82, hits give low values 0.984 | S. cerevisiae deletion strains, locus YPL241C, strain CIN2, hits give low values 0.999 | S. cerevisiae deletion strains, locus YPL256C, strain CLN2, hits give low values 0.973 | S. cerevisiae deletion strains, locus YPR119W, strain clb2, hits give low values 1.01 | S. cerevisiae deletion strains, locus YPR141C, strain kar3, hits give low values 1.03 | S. cerevisiae deletion strains, locus YPR163C, strain tif3, hits give low values 1.01 | S. cerevisiae deletion strains, locus YPR167C, strain met16, hits give low values 1.02 | S. cerevisiae deletion strains, strain wtn01, hits give low values 1.02 | S. cerevisiae strains, strain wild type, hits give low values 1.01
